“And” between values parts separate entries of the source, which are not always exact repeats. Equal entries are not always repeated. Screen size: about 340,000 compounds; about 2,100 (0.62%) were called active.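 How the source made its calls: active means first-screen hits whose inhibition reached a set limit at any dose in the follow-up dose series; inconclusive means inhibition above the set first-screen limit but never retested; inactive means the rest.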 Not all results are given here. Potency and affinity values are given separately.
What follows are compounds tested against Rac GTPase-activating protein 1 (Homo sapiens) (UniProt Q9H0H5) (assay: MgcRacGAP GTPase-activating activity inhibitors, confirmation, biochemical, ADP Hunter fluorescence, primary and confirmatory (AID 624330;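 further: fluorescence reports GDP produced by GAP-driven GTP hydrolysis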)). Details: MgcRacGAP-stimulated Rac1 GTP hydrolysis, at 30 µM, stronger effect = higher value, GST-tagged Rac1 F28L mutant substrate.
Rac GTPase-activating protein 1 (Homo sapiens), sequence (Q9H0H5 whole entry, looked up): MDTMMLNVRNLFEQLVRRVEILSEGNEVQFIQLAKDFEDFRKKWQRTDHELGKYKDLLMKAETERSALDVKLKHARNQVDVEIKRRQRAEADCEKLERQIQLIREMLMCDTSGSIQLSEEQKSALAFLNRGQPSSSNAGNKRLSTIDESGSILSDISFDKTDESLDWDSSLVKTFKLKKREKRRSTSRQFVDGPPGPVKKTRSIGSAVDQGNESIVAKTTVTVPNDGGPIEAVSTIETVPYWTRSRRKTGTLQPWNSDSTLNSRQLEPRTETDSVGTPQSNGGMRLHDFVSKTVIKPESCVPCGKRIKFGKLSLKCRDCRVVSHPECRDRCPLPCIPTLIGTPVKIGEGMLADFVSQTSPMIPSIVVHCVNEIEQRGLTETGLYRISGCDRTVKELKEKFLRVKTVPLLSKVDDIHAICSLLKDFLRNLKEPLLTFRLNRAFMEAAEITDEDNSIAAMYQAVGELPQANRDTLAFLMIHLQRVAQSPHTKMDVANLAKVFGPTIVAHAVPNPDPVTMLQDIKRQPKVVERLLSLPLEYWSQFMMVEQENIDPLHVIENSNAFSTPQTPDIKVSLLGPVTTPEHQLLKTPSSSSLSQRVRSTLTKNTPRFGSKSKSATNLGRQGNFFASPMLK

inhibition, inactive:
CCC[C@@H](CN1CCC[C@H]1CN1C(N)=NC[C@@H]1Cc1ccccc1)N1C[C@@H]([C@H](C)CC)N(CCCC2CCCC2)C1=N 12.3%
COc1ccccc1CNC(=O)COC(=O)Cc1c[nH]c2ccccc12 4.99%
CC1CCCC(C)N1CCCNC(=O)CN1C(=O)c2cccnc2Oc2ccc(Cl)cc21 (stereo not drawn) 6.32%
CCC(C)N1CCCCC1C(=O)Nc1c(C)cc(C)cc1C (stereo not drawn) 2.22%
CCc1ccc(NC(=O)CCc2nc3ccccc3[nH]2)cc1 10.8%
COc1ccc(Br)cc1CNc1ccccc1 26%
COc1ccc(Br)cc1CNc1ccc(S(N)(=O)=O)cc1 0.46%
CC(C)n1c(SCC(=O)Nc2nncs2)nnc1C1CC1 4.43%
NC(=O)C[C@H](NC(=O)c1ccc(Cl)cc1)C(=O)OCc1ccccc1 8.75%
COc1cccc(NC(=O)C(=O)c2cn(CC(=O)N3CCCC3)c3ccccc23)c1 10%
COCCN=c1scc(-c2ccco2)n1/N=C/c1ccc(O)c(O)c1O -21.8%
CN=c1scc(-c2ccccc2F)n1/N=C/c1ccc(O)c(O)c1O -8.6%
C=CCN=c1scc(-c2ccco2)n1/N=C/c1ccc(O)c(O)c1O -25.9%
COc1ccc(O)c(/C=N/n2c(-c3ccco3)csc2=Nc2cccnc2)c1 14.5%
CCN=c1scc(-c2ccco2)n1/N=C/c1ccc(OC)c(O)c1 28%
CCN=c1scc(-c2ccc(F)cc2)n1/N=C/c1ccccn1 9.08%
CCN=c1scc(-c2ccco2)n1/N=C/c1ccc(O)cc1 13.7%
CC(C)n1c(-c2ccco2)csc1=Nc1cccnc1 11.3%
CCCCc1ncc(CN2CCC(n3nccc3NC(=O)C(OC)c3ccccc3)CC2)[nH]1 (stereo not drawn) 8.08%
O=C(CN1CCN(Cc2ccccc2)C1=O)NCc1ccc(Cl)cc1 3.73%
NC(=O)COc1ccc(C(=O)NCC2(N3CCOCC3)CCCCC2)cc1 4.65%
Cc1ccc([C@H]2C[C@@H](O)[C@H](n3cc(COC(=O)c4ccccc4)nn3)CN2Cc2cccs2)cc1 -0.67%
COc1ccccc1NC(=O)c1ccc(NC(=O)COC(=O)c2cncc(Br)c2)cc1 5.46%
CC(C)CC1C(C#N)=C(N)OC2=C1C(=O)CC(c1ccccc1)C2 (stereo not drawn) -2.75%
COc1ccc(CCn2c(-c3cc([N+](=O)[O-])cc([N+](=O)[O-])c3)nc3nc4ccccc4nc32)cc1 4.41%
CN(Cc1cnccn1)C(=O)C1CCC(=O)N(CCc2ccc(Cl)cc2)C1 (stereo not drawn) 8.49%
COc1ccc(CCNC(=O)N2CCOCC2)cc1 14.2%
COC(=O)c1ccc(OCC(O)CN2CCOCC2)cc1 (stereo not drawn) -9.81%
CN1CCN(NC(=O)NC2CCCCC2)CC1 2.74%
COc1cc(NC(=O)c2cccs2)ccc1NC(=O)Cc1ccccc1 4.97%
N#Cc1cccc(NC(=O)CNc2cccc(S(=O)(=O)N3CCCC3)c2)c1 -1.55%
O=C(Nc1cccc(S(=O)(=O)N2CCOCC2)c1)c1c2c(nc3ccccc13)CCC2 11.9%
COC(c1ccccc1)c1nnc(CCC(=O)NCc2ccc3ncccc3c2)o1 (stereo not drawn) 9.84%
CCCN1CNC(=S)N(c2ccc(C)cc2C)C1 16.6%
CC(C)N(Cc1cc2ccccc2[nH]c1=O)C(=O)C(C)(C)C -1.34%
CCc1c(C)nc(N)nc1Cl -2.74%
CCOC(=O)C(Sc1cc(C)nc(N)n1)C(C)=O (stereo not drawn) 0.9%
COc1cc2c(cc1OC)C(c1ccccc1)=NCC2 3.03%
COc1cc2c(cc1OC)C(C)=NCC2 5.87%
Cc1cc(OCC(=O)OCC(=O)Nc2cc(S(=O)(=O)N3CCOCC3)ccc2Cl)ccc1Cl 2.85%
CCOC(=O)CN1C(=N)N(c2nc(NC(C)C)nc(NC(C)C)n2)CC1=O 7%
CCOC(=O)Cc1csc(NC(=O)CSc2nnnn2-c2ccc(CC)cc2)n1 8.91%
Cc1ccc(NC(=O)CCNC(=O)Nc2ccccc2)cc1S(=O)(=O)N(C)C 2.28%
Cc1ccc(NC(=O)CCNC(=O)c2ccccc2Cl)cc1S(=O)(=O)N(C)C 2.79%
CCN1/C(=N\N)c2cccc3cccc1c23 13.1%
CN1C(=O)N(C)c2cccc3cccc1c23 6.07%
Cc1oc(-c2cccc(F)c2)nc1CN1CCCN(C(=O)c2ccco2)CC1 9.79%
CCCCn1c(N)c(N(Cc2ccccc2OC)C(=O)C(C)Oc2ccc(Cl)cc2)c(=O)[nH]c1=O (stereo not drawn) 3.24%
Cc1ccc(S(=O)(=O)N(C)Cc2ccc(C(=O)NN=C(CC(C)C)CC(C)C)cc2)cc1 7.07%
CCn1cnc2c(Nc3cccc(Cl)c3)nc(C#N)nc21 12.9%
O=C(NCc1ccco1)c1cc2sccc2n1Cc1ccccc1 12.8%
O=C(NCC1CCCO1)c1ccccc1 (stereo not drawn) -0.11%
O=C(Cn1c(C(=O)NCCCN2CCOCC2)cc2sccc21)c1ccccc1 29.1%
O=C(NCc1ccco1)c1ccccc1 4.89%
CN1CCc2c(n(CC(O)CNCc3ccccc3)c3ccccc23)C1=O (stereo not drawn) 8.39%
COc1cc(C(F)(F)F)c(C(=O)N(C)Cc2ccc(Cl)c(Cl)c2)cn1 5.07%
O=C(CN1C(=O)c2ccccc2S1(=O)=O)Nc1ccc(S(=O)(=O)N2CCCC2)cc1 -4.76%
CN1CCN(S(=O)(=O)c2ccc(Cl)cc2)CC1 4.29% and 1.92%
O=S(=O)(c1ccc(Cl)cc1)N1CCCCCC1 4.19%
Cc1ccc(S(=O)(=O)NCCc2ccccc2)cc1 8.77%
Cc1ccc(S(=O)(=O)N2CCC(C(=O)N3CCCC(C(F)(F)F)C3)CC2)cc1C (stereo not drawn) 5.5%
CCOC(=O)C1=C(C)N(C)C(=O)NC1c1cc2c(cc1[N+](=O)[O-])OCO2 (stereo not drawn) 11.2%
CCOC(=O)C1=C(C)NC(=O)CC1c1cc2c(cc1Br)OCO2 (stereo not drawn) 14.8%
COc1ccc(CC(Cc2ccc(OC)c(OC)c2)NC=O)cc1OC 8.2%
O=C(Nc1ccccc1C(=O)Nc1ccccc1)c1ccco1 3.51%
CCOc1ccc(N2C(=O)C3C(c4ccccc4F)NN(C(=O)c4ccc(C)cc4)C3C2=O)cc1 (stereo not drawn) -3.94%
CC(=O)C1C(c2ccc([N+](=O)[O-])cc2)c2c(noc2C)CC1(C)O (stereo not drawn) -3.68%
CC(C)(C)OC(=O)n1cc(/C=N/NC(=O)c2ccco2)c2ccccc21 6.56%
O=C(O)CCCN1C(=O)/C(=C\c2ccc(-c3nc4ccccc4s3)o2)SC1=S 10.4%
O=C(O)CCCN1C(=O)/C(=C/c2ccc(-c3nc4ccccc4s3)o2)SC1=S 11.9%
COc1ccc(NC(=O)CNC(c2ccccc2)c2ccccc2)cc1Cl 5.6%
Cc1cccc(NC(=O)Cn2c(=O)oc3cc(S(=O)(=O)N4CCCC4)ccc32)n1 9.63%
CN(C)S(=O)(=O)Oc1ccc(Cl)cc1C(=O)Nc1ccc(F)cc1F 0.65%
Cc1ccc(N=Cc2c(O)c3ccccc3oc2=O)c(C)c1 5.4%
Cc1ccc(F)cc1N=Cc1c(O)c2ccccc2oc1=O 7.61%
COc1ccccc1NC(=O)C(=O)N1N=C(C(C)C)CC1(O)C(F)(F)F (stereo not drawn) -2.51%
O=C(NCc1cccc(C(F)(F)F)c1)C1CC(c2ccc(C(F)(F)F)cc2)=NO1 (stereo not drawn) 7.21%
Cc1ccc(Nc2cc(C)nc3ncnn23)c(C)c1 7.05%
Cc1ccc(C)c(N2CCN(CCCc3ccccc3)CC2)c1 -8.46%
O=C1C(Cl)=C(NCCCO)C(=O)c2ccccc21 7.29%
Cc1ccc(NC2=C(Cl)C(=O)c3ccccc3C2=O)cc1 5.85%
CCc1ccc(S(=O)(=O)/N=C2\C=C(Nc3ccc(O)cc3)C(=O)c3ccccc32)cc1 10.1%
CCN(CC)c1ccc(NC2=C(Cl)C(=O)c3ccccc3C2=O)cc1 28.6%
CCNC1=C(Cl)C(=O)c2ccccc2C1=O 9.6%
O=C(O)c1ccc(NC2=C/C(=N/S(=O)(=O)c3ccccc3)c3ccccc3C2=O)cc1 11.5%
Cc1ccc(NC2=C/C(=N/S(=O)(=O)c3cccs3)c3ccccc3C2=O)cc1 12.6%
O=C1C(Nc2ccccc2)=C/C(=N/S(=O)(=O)c2cccs2)c2ccccc21 13.2%
CC(C)CN1CCC(=O)N([C@H](COc2ccccc2)c2ccccc2)CC1 12.8%
O=C(CN1C2CCCC1CC(NC(=O)c1ccco1)C2)Nc1ccccc1 (stereo not drawn) 9.34%
CN(CC(=O)Nc1cccc(F)c1)CC(=O)N(C)c1c(N)n(Cc2ccccc2)c(=O)[nH]c1=O 7.85%
CC(C)c1ccc(NC(=O)COC(=O)c2c[nH]c(=O)[nH]c2=O)cc1 6.27%
Cc1ccc(C(=O)Nc2ncccc2O)cc1S(=O)(=O)N1CCCCC1 -2.55%
Cc1csc(=O)n1CC(=O)OCC(=O)NCc1ccc(Cl)cc1Cl 8.92%

Reference: PubChem BioAssay AID624330 (Southern Research Specialized Biocontainment Screening …, 2012)
